Reference: PubChem BioAssay
For some assays here: Results with a measured potency or affinity are listed apart. Inconclusive results are not listed. Some of the results follow. The source made the active and inactive calls.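 Rule for the calls, unless noted: active = falling signal with fitted half-maximal potency no higher than twice the top valid tested dose; inconclusive = poor fit quality, or flat fit spanning -70% to -30%; inactive = potency over limit, rising signal, or flat fit inside 30%.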

Key:
[1] = fungal growth arrest, C. neoformans – Alamar Blue, cherry-picks, dose response (AID 686998)
[2] = C. neoformans lysis by adenylate kinase leakage – AK release luminescence, cherry-picks, dose response (AID 687000;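 active = fitted dose curve reaches 40% lysis signal rise at or below the highest valid concentration tested for that sample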;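 note: luminescent detection of adenylate kinase leaking from lysed yeast; 0% = median neutral control signal and 100% = double that signal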)
[3] = viability loss in HepG2 hepatoma cells – cell-based, cherry-picks, set 2, cytotoxicity control, dose response (AID 687002;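 active = a dose-response fit showing signal loss, with half-maximal concentration no higher than twice the top tested dose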)
[4] = viability loss in HeLa cells – cell-based, ATP luminescence, cherry-pick samples, cytotoxicity control, dose response (AID 687004;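 active = a fitted half-maximal concentration no higher than twice the top valid tested dose, with signal falling as cells die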;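 note: 0% = neutral control median and -100% = staurosporine 10 µM control median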)
[5] = Ring1 de-repression measured by qPCR – cell-based, mouse ESC, RT-qPCR, cherry-pick, esBAF inhibitor project, confirmation (AID 743176;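 active = Ring1 gene expression raised more than 2-fold over untreated cells in both replicates at either tested dose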;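 note: Ring1 transcript normalised to actin housekeeping signal by TaqMan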); conditions: mouse ESC E14, Ring1 mRNA RT-qPCR fold change, stronger effect = higher value
[6] = Fgf4 repression measured by qPCR – cell-based, mouse ESC, RT-qPCR, cherry-pick, esBAF inhibitor project, confirmation (AID 743177;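 active = Fgf4 expression under 0.8 fold of control in both repeat measurements at one or both tested doses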;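 note: Fgf4 transcript normalised to actin in duplex TaqMan qPCR; cells exposed to compound for 24 h before lysis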); conditions: mouse ESC E14, Fgf4 mRNA qPCR fold change, stronger effect = lower value
[7] = Bmi1 mRNA increase in mouse ESCs – cell-based, RT-qPCR, mouse ESC, single point, cherry-pick, confirmation (AID 743180;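 active = Bmi1 expression fold change above 6 at either tested concentration, seen in replicate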;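 note: higher fold means more Bmi1 de-repression and stronger esBAF inhibition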); conditions: mouse ESC E14, Bmi1 mRNA qPCR fold, stronger effect = higher value
[8] = viability loss in A549 cells – cell-based, plate reader, single point, cherry-pick, cytotoxicity control (AID 743188; call rule not given here); conditions: at 25 µM
[9] = viability loss in HepG2 cells – cell-based, plate reader, single point, cherry-pick, cytotoxicity control (AID 743189; in the data active = activity change below about -50%); conditions: at 25 µM, stronger effect = lower value
[10] = viability loss in HEK293 cells – cell-based, plate reader, single point, cherry-pick, cytotoxicity control (AID 743190; in the data active = activity change below about -38%, passing the limit was not always enough); conditions: at 25 µM

C[C@@H]1CN([C@@H](C)CO)C(=O)c2cc(NS(=O)(=O)c3ccc(F)cc3)ccc2O[C@@H](C)CCCCO[C@@H]1CN(C)Cc1ccc2c(c1)OCO2
inactive: outcome [1] | outcome [2] | outcome [3] | outcome [4]

Cc1noc(C)c1S(=O)(=O)Nc1ccc2c(c1)C(=O)N([C@H](C)CO)C[C@@H](C)[C@H](CN(C)Cc1ccccc1)OCCCC[C@H](C)O2
inactive: outcome [1] | outcome [2] | outcome [3] | outcome [4]

O=C(C[C@H]1C=C[C@H](NC(=O)C2CCC2)[C@@H](CO)O1)NC1CCC1
inactive: outcome [1] | outcome [2] | outcome [3] | outcome [4]

O=C(Cc1cccs1)N1CCN(c2ccccc2)CC1
inactive: outcome [1] | outcome [2] | outcome [3] | outcome [4]

CNC[C@H]1Oc2ccc(NC(=O)Cc3cn(C)c4ccccc34)cc2CC(=O)N([C@@H](C)CO)C[C@H]1C
inactive: outcome [1] | outcome [2] | outcome [3] | outcome [4]

C[C@H](CO)N1C[C@H](C)[C@H](CN(C)Cc2cccc(C(F)(F)F)c2)OCc2cnnn2CCCC1=O
inactive: outcome [1] | outcome [2] | outcome [3] | outcome [4]

C[C@H](CO)N1C[C@H](C)[C@@H](CN(C)C(=O)C2CCOCC2)Oc2ncc(C#CCc3ccccc3)cc2C1=O
inactive: outcome [1] | outcome [2] | outcome [3] | outcome [4]

CC(=O)N1[C@@H]2CN(S(=O)(=O)c3ccccc3F)c3ccccc3[C@@H]2[C@@H]1CO
inactive: outcome [1] | outcome [2] | outcome [3] | outcome [4]

CC(C)NC(=O)Nc1ccc2c(c1)CC(=O)N([C@@H](C)CO)C[C@H](C)[C@H](CN(C)Cc1ccc3c(c1)OCO3)O2
inactive: outcome [1] | outcome [2] | outcome [3] | outcome [4]

C[C@@H]1CN([C@@H](C)CO)C(=O)CCCn2cc(nn2)CO[C@@H]1CN(C)C(=O)NC1CCCC1
inactive: outcome [1] | outcome [2] | outcome [3] | outcome [4]

O=C(Cc1cccs1)N1CCN(c2cccc(Cl)c2)CC1
inactive: outcome [1] | outcome [2] | outcome [3] | outcome [4]

O=C(NC[C@H]1[C@@H](c2ccccc2)[C@@H](CO)N1C(=O)C1CCC1)NC1CCCC1
inactive: outcome [1] | outcome [2] | outcome [3] | outcome [4]

C[C@H]1CN([C@@H](C)CO)C(=O)Cc2cc(NC(=O)C3CC3)ccc2O[C@H]1CN(C)Cc1ccc(-c2ccccc2)cc1
inactive: outcome [1] | outcome [2] | outcome [3] | outcome [4]

O=C1CCC(C(=O)Nc2ccccc2)N1 (stereo not given)
inactive: outcome [1] | outcome [2] | outcome [3] | outcome [4]

C[C@@H]1CN([C@@H](C)CO)C(=O)c2cc(NS(=O)(=O)c3ccccc3)ccc2O[C@H]1CN(C)C(=O)NC1CCCCC1
inactive: outcome [1] | outcome [2] | outcome [3] | outcome [4]

O=C(C[C@H]1C[C@H]2c3cc(NC(=O)C4CCC4)ccc3O[C@H]2[C@@H](CO)O1)NCc1cccc(F)c1
inactive: outcome [1] | outcome [2] | outcome [3] | outcome [4]

CCC(C(=O)Nc1c(C)cc(C)cc1C)N1CCCCCC1 (stereo not given)
inactive: outcome [1] | outcome [2] | outcome [3] | outcome [4]

O=C(NC1CCCC1)N1CCCCN2[C@H](CO)[C@H](c3ccc(-c4cncnc4)cc3)[C@@H]2C1
inactive: outcome [1] | outcome [2] | outcome [3] | outcome [4]

CC(C)(C)SCCNC(=O)CN(c1ccc(F)cc1)S(=O)(=O)c1ccccc1
inactive: outcome [1] | outcome [2] | outcome [3] | outcome [4]

CC(C)C#Cc1ccc2c(c1)O[C@H](CN(C)C(=O)Cc1ccccn1)[C@H](C)CN([C@H](C)CO)S2(=O)=O
inactive: outcome [1] | outcome [2] | outcome [3] | outcome [4]

CO[C@@H](CN(C)Cc1ccc2c(c1)OCO2)[C@@H](C)CN(C(=O)c1ccccc1)[C@H](C)CO
inactive: outcome [1] | outcome [2] | outcome [3] | outcome [4]

COc1ccc(NC(=O)Nc2ccc3c(c2)C(=O)N([C@H](C)CO)C[C@H](C)[C@H](CN(C)C(=O)Cc2ccccc2)OCCCC[C@H](C)O3)cc1
inactive: outcome [1] | outcome [2] | outcome [3] | outcome [4]

CNC[C@@H]1OCCCC[C@H](C)Oc2ccc(NC(=O)Nc3ccc(F)cc3)cc2C(=O)N([C@@H](C)CO)C[C@H]1C
inactive: outcome [1] | outcome [2] | outcome [3] | outcome [4]

C[C@@H]1CN([C@@H](C)CO)C(=O)c2cc(NC(=O)C3CC3)ccc2O[C@H]1CN(C)CC1CCCCC1
inactive: outcome [1] | outcome [3] | outcome [4]

Cc1cccc(C)c1NC(=O)CN(C)C(=O)C1CC1C (stereo not given)
inactive: outcome [1] | outcome [3] | outcome [4]

O=C(Nc1ccccc1N1CCOCC1)c1cccc([N+](=O)[O-])c1
inactive: outcome [1] | outcome [3] | outcome [4]

COC(=O)C1=C(C)N(Cc2ccc(Br)cc2)C(=S)NC1c1ccc(F)cc1 (stereo not given)
inactive: outcome [1] | outcome [3]

O=C(C[C@@H]1CC[C@H]2[C@@H](COC[C@H](O)CN2Cc2ccc(Oc3ccccc3)cc2)O1)Nc1nccs1
inactive: outcome [1] | outcome [3]

O=C(CSc1ncnc2c1cnn2-c1ccccc1)Nc1ccc2c(c1)OCO2
inactive: outcome [1] | outcome [2] | outcome [4]

COc1ccc(C2=Nc3ccccc3NC(=O)C2N(C(=O)c2cc3ccccc3[nH]2)c2ccccc2)cc1 (stereo not given)
inactive: outcome [1] | outcome [2] | outcome [3] | fold change ([5]; at 33 µM) 0.913 | Fgf4 expression fold change ([6]; at 33 µM) 0.976 | fold change ([7]; at 33 µM) 1.54 | cell viability change % (negative = cytotoxic) [8] 6.45% | activity change, negative = inhibition [9] -23.1% | activity change, negative = inhibition [10] -16.6%
1.01: Fgf4 expression fold change ([6]; Fgf4 expression, at 7 µM)
1.31: fold change ([5]; Ring1 fold increase, at 7 µM)
1.36: fold change ([7]; Bmi1 de-repression, at 7 µM)

CC(C)NC(=O)N(C)C[C@H]1OCCCC[C@H](C)Oc2ccc(NC(=O)c3ccccc3)cc2C(=O)N([C@@H](C)CO)C[C@@H]1C
inactive: outcome [1] | outcome [3] | outcome [4]

CCCNC(=O)C[C@@H]1CC[C@@H]2[C@H](COc3ccc(NC(=O)CCC)cc3C(=O)N2C)O1
inactive: outcome [1] | outcome [3]

O=C(NCCc1ccccc1)[C@@H]1[C@@H](CO)[C@@H]2Cn3c(cccc3=O)[C@H]1N2C(=O)C1CCC1
inactive: outcome [1] | outcome [3] | outcome [4]

CC(C)C#Cc1ccc([C@@H]2[C@H](CO)N3CCCCN(C(=O)c4ccc5c(c4)OCO5)C[C@@H]23)cc1
inactive: outcome [1] | outcome [3] | outcome [4]

CC(C)NC(=O)Nc1ccc2c(c1)C(=O)N([C@@H](C)CO)C[C@@H](C)[C@@H](CN(C)C(=O)NC(C)C)OCCCC[C@@H](C)O2
inactive: outcome [1] | outcome [3] | outcome [4]

C[C@@H]1CN([C@H](C)CO)S(=O)(=O)c2ccc(C#CC3CC3)cc2O[C@H]1CN(C)CC1CCOCC1
inactive: outcome [1] | outcome [3]

CNC[C@@H]1OCCCC[C@@H](C)Oc2ccc(NC(=O)Nc3ccc4c(c3)OCO4)cc2C(=O)N([C@H](C)CO)C[C@@H]1C
inactive: outcome [1] | outcome [3] | outcome [4]

C[C@H](CO)N1C[C@H](C)[C@H](CN(C)Cc2ccc(-c3ccccc3)cc2)Oc2c(NC(=O)c3ccncc3)cccc2C1=O
inactive: outcome [1] | outcome [3]

C[C@@H]1CCCCO[C@@H](CN(C)C(=O)Nc2cccc3ccccc23)[C@@H](C)CN([C@H](C)CO)C(=O)c2cc(NS(=O)(=O)c3ccccc3)ccc2O1
inactive: outcome [1] | outcome [3] | outcome [4]

C[C@H](CO)N1C[C@H](C)[C@H](CN(C)Cc2ccccc2)OCCCC[C@H](C)Oc2ccc(NS(=O)(=O)c3cccs3)cc2C1=O
inactive: outcome [1] | outcome [3] | outcome [4]

Cc1ccc(CSc2ncnc3c2cnn3-c2ccc(C)cc2)cc1
inactive: outcome [1] | outcome [3]

Cc1noc(C)c1S(=O)(=O)Nc1ccc2c(c1)CC(=O)N([C@H](C)CO)C[C@H](C)[C@@H](CN(C)S(=O)(=O)c1cn(C)cn1)O2
inactive: outcome [1] | outcome [3] | outcome [4]

C[C@H](CO)N1C[C@H](C)[C@H](CN(C)C(=O)Nc2cccc3ccccc23)Oc2ccc(NC(=O)Cc3ccccc3)cc2CC1=O
inactive: outcome [1] | outcome [3] | outcome [4]

COc1cccc(NC(=O)N2C[C@H](O)COC[C@H]3O[C@@H](CC(=O)NCc4ccccc4F)CC[C@@H]32)c1
inactive: outcome [1] | outcome [3] | outcome [4]

C[C@H]1CN([C@@H](C)CO)C(=O)c2cc(NC(=O)Nc3ccc(F)cc3)ccc2O[C@@H]1CN(C)S(C)(=O)=O
inactive: outcome [1] | outcome [3]

CCCC(=O)Nc1ccc2c(c1)C(=O)N(C)C[C@H](OC)[C@@H](C)CN(C(=O)c1cccnc1)[C@H](C)CO2
inactive: outcome [1] | outcome [3] | outcome [4]

O=C(NCCN1CCCCC1)[C@H]1N[C@H]2c3ccc(-c4ccncc4)c(=O)n3C[C@H]2[C@@H]1CO
inactive: outcome [1] | outcome [3] | outcome [4]

CC(C)NC(=O)Nc1ccc2c(c1)C(=O)N([C@@H](C)CO)C[C@H](C)[C@@H](CN(C)S(=O)(=O)c1cccs1)OCCCC[C@H](C)O2
inactive: outcome [1] | outcome [3] | outcome [4]

COc1ccccc1CNC(=S)NCc1ccc(Cl)cc1
inactive: outcome [1] | outcome [3] | outcome [4]

Cc1ccc(S(=O)(=O)N[C@H]2C=C[C@@H](CC(=O)N3CCC(Cc4ccccc4)CC3)O[C@H]2CO)cc1
inactive: outcome [1] | outcome [3] | outcome [4]

COc1cccc(S(=O)(=O)Nc2ccc3c(c2)[C@H]2C[C@H](CC(=O)N(C)C)O[C@@H](CO)[C@H]2O3)c1
inactive: outcome [1] | outcome [3] | outcome [4]

COc1cccc(-c2ccc3c(c2)[C@H]2[C@H](CCN2C(=O)Cc2ccncc2)[C@H](CO)N3C)c1
inactive: outcome [1] | outcome [3]

O=C(N[C@H]1CC[C@H](CCn2cc(-c3ccccn3)nn2)O[C@H]1CO)c1ccc(F)cc1
inactive: outcome [1] | outcome [3]

CO[C@H]1CN(C)C(=O)c2cc(NC(=O)C3CC3)ccc2OC[C@@H](C)N(Cc2cncnc2)C[C@H]1C
inactive: outcome [1] | outcome [3] | outcome [4]

COc1ccc(CN(C)C[C@H]2Oc3ccc(NC(=O)Nc4ccc(F)cc4)cc3CC(=O)N([C@@H](C)CO)C[C@@H]2C)cc1
inactive: outcome [1] | outcome [3]

C[C@@H]1CN([C@@H](C)CO)C(=O)c2cc(NC(=O)Nc3ccccc3)ccc2O[C@@H]1CN(C)C(=O)Nc1cccc2ccccc12
inactive: outcome [1] | outcome [3]

C[C@H]1CN([C@@H](C)CO)C(=O)c2cc(-c3ccc(F)cc3)cnc2O[C@@H]1CN(C)CC1CCCCC1
inactive: outcome [1] | outcome [3] | outcome [4]

COCCNC(=O)C[C@H]1C[C@@H]2c3cc(NC(=O)C4CCC4)ccc3O[C@@H]2[C@H](CO)O1
inactive: outcome [1] | outcome [3] | outcome [4]

C[C@H]1CN([C@@H](C)CO)C(=O)c2ccccc2-c2ccccc2CO[C@H]1CN(C)S(=O)(=O)c1cccc(C#N)c1
inactive: outcome [1] | outcome [3] | outcome [4]

C[C@@H]1CN([C@@H](C)CO)C(=O)c2cc(NS(=O)(=O)c3cn(C)cn3)ccc2O[C@@H](C)CCCCO[C@@H]1CN(C)Cc1ccc(C(F)(F)F)cc1
inactive: outcome [1] | outcome [3]
